Assay outcomes (PubChem BioAssay)
AI-2 QS modul: modulators of Vibrio harveyi AI-2 quorum sensing system | Vibrio harveyi JMH597 AI-2 luminescence/OD600 ratio, 9 h; hits give low values; strain lacks LuxN and CqsS sensors; 0 = neutral-control median | activity change, % at 7.5 µM | 0.4% of 300,000 active; in the data active = activity change below about -75%, passing the limit was not always enough; inconclusive = no clear call, values can overlap the other calls;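 note: luminescence divided by OD600 gain over 9 h not by final OD600 alone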
ARNT-TACC3 inh: disruptors of human ARNT/TACC3 interaction | Q9Y6A5 | AlphaScreen His-ARNT PAS-B/GST-TACC3 binding, luminescence; TACC3 fragment carries E629A point mutation | inhibition, % at 9.99 µM | 0.66% of 390,000 active | AID 623870;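 active = mean inhibition of replicates at least 50% and at least half of replicates each reaching 50%; inconclusive = half or more replicates reach 50% but mean below 50%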
A1 inh: inhibitors of the anti-apoptotic protein A1, read as caspase activation. MEF A1-2A-BIM cells, Caspase-Glo 3/7 luminescence, 3 h; percent of clofoctol response, vehicle zero. caspase activation, % (test concentration not listed). 0.066% of 330,000 active;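 active = over half of replicate activation scores above 10%, or exactly half above 10 with the replicate mean above 10; inconclusive = replicate mean below 10 yet half the replicates above 10; inactive = over half of replicates below 10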
aDG glyco up: alpha-DG glycosylation activation; activation, % at 10 µM; AID 624168; 0.22% of 360,000 active; Pro5-aDG cells, alpha-DG glycosylation AlphaScreen (IIH6); 0% Pro5, 100% B10-LARGE cell signal;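 active = activation of at least 8% versus controls, or a plate z-score of at least 8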;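 note: Pro5 are CHO cells carrying HIG-tagged alpha-DG that lacks glycosylation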
SUMO Mot1 rescue: blocks SUMOylation pathway, rescuing yeast Mot1-301 growth | S. cerevisiae Mot1-301 growth rescue, ATP luminescence, 38.5C; percent above DMSO median, 100 means doubled | growth rescue, % at 18.8 µM | 1% of 320,000 active | AID 2716;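 active = every valid replicate shows activation above 250% relative to neutral control wells; inactive = the rest, any valid replicate at or below 250%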
Yeast Mot1 SUMO: SUMO pathway inhibitors in yeast Mot1-301 growth; AID 493004; 2,300 tested, under 10 active; shares compounds with SUMO Mot1 rescue; growth activity, percent, % at 42 µM; S. cerevisiae Mot1-301 galactose growth, ATP luminescence, 24 h; -100 = growth of slx-deleted rescue strain;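 active = Signal drops as the depositor expects, and the fitted half-maximal dose is no more than ten times the top valid tested dose; inconclusive = Poor fit, or a flat curve whose signal drops by 30% to 70%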;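 note: more negative values mean stronger growth rescue toward the control strain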
Each line names hits and unclear results; the compound was inactive in the other large screens (follow-up assays come after a bar, where shown). Compounds with a hit are over-represented: about 1.8% of the library has one in this group of screens.

CC(C)(C)C(=O)Nc1ccc(C(=O)NCc2cccnc2)cc1	SUMO Mot1 rescue 429.8 | Yeast Mot1 SUMO inactive
O=C(NNC(=O)C12CC3CC(CC(C3)C1)C2)c1ccccn1	ARNT-TACC3 inh 75.1, SUMO Mot1 rescue 998.3 | Yeast Mot1 SUMO inactive
Cc1ccc(C(=O)Nc2nc(-c3ccc(F)cc3)cs2)o1	SUMO Mot1 rescue 410 | Yeast Mot1 SUMO inactive
COC(=O)Oc1ccc(/C=N/NS(=O)(=O)c2ccccc2)cc1OC	SUMO Mot1 rescue 626.6 | Yeast Mot1 SUMO inactive
CC(C)[C@H](NC(=O)C1(c2ccccc2)CCN(C(=O)OC(C)(C)C)CC1)C(=O)O	SUMO Mot1 rescue 607 | Yeast Mot1 SUMO inactive
N#CCn1c2ccccc2c2nc3ccccc3nc21	none
Cc1sc(NC(=O)CSC2=NCCS2)nc1-c1ccccc1	SUMO Mot1 rescue 722.2 (no result: ARNT-TACC3 inh) | Yeast Mot1 SUMO inactive
CCc1nnc(NC(=O)c2cccc(S(=O)(=O)N3CCN(c4ccccc4)CC3)c2)s1	SUMO Mot1 rescue 572.0 | Yeast Mot1 SUMO inactive
Cc1cccc(N2CCN(S(=O)(=O)c3ccc4[nH]c(=O)ccc4c3)CC2)c1C	none
COc1cc(C2NC(=O)NC(C)=C2C(=O)OCc2ccccc2)ccc1O (stereo not given)	none
CC(=O)Nc1cccc(OCC(O)Cn2c(C)nc3ccccc32)c1 (stereo not given)	SUMO Mot1 rescue 655.0 | Yeast Mot1 SUMO inactive
C[C@@H]1CC=C[C@H]2[C@H]1C(=O)N(Cc1ccccc1)[C@H]2c1ccoc1	none
CCCNC(=O)c1ccc(N2CCC3(CC2)CC(c2cccc(Br)c2)=NO3)c([N+](=O)[O-])c1	none
CC1CCN(C(=O)c2[nH]cnc2C(=O)NCC(=O)OCc2ccccc2)CC1	SUMO Mot1 rescue 789.8 | Yeast Mot1 SUMO inactive
CC1(C)Oc2ccc3ccc(=O)oc3c2/C(=C/Nc2ccccc2)C1=O	none
O=C1COc2ccc(C(=O)COC(=O)c3nc(Cl)ccc3Cl)cc2N1	none (no result: AI-2 QS modul, A1 inh, SUMO Mot1 rescue)
Nc1nnnn1CC(=O)N/N=C/c1cccs1	SUMO Mot1 rescue 626.9 | Yeast Mot1 SUMO inactive
Cc1ccc(CNC(=O)CCn2cc(-c3ccc(C)cc3)nc2CCN)cc1	SUMO Mot1 rescue active (no result: AI-2 QS modul) | Yeast Mot1 SUMO inactive
O=C(CN1CCN(c2nc(-c3ccccc3)cs2)CC1)NNC(=O)c1ccc(Br)cc1	SUMO Mot1 rescue 656 | Yeast Mot1 SUMO inactive
O=C(CN1C(=O)NC2(CCc3ccccc32)C1=O)NCC(=O)Nc1ccc(F)cc1 (stereo not given)	none (no result: AI-2 QS modul)
COc1ccccc1N1CCN(C(=O)C2CCCN(S(=O)(=O)c3ccc4c(c3)oc(=O)n4C)C2)CC1 (stereo not given)	none
CC(C)(c1ccccc1)c1ccc(OCCN2CCOCC2)cc1	SUMO Mot1 rescue 443.6 | Yeast Mot1 SUMO inactive
Cc1cc2c3c(c1)C1(SCC(=O)N1c1ccc(F)cc1)C(=O)N3C(C)(C)CC2C (stereo not given)	SUMO Mot1 rescue 423.4 | Yeast Mot1 SUMO inactive
Cc1cc(NS(=O)(=O)c2ccc(NC(=O)Cc3ccc(Cl)c(Cl)c3)cc2)no1	none (no result: AI-2 QS modul, A1 inh, SUMO Mot1 rescue)
COc1cc(/C=C(\C#N)C(=O)Nc2ccc(C(=O)O)cc2)ccc1OC(=O)c1cccc(F)c1	SUMO Mot1 rescue 826.7 | Yeast Mot1 SUMO inactive
O=C(COC(=O)/C=C/c1cccc(Br)c1)Nc1ccc(Cl)cn1	none (no result: AI-2 QS modul, ARNT-TACC3 inh, A1 inh, SUMO Mot1 rescue)
CCCC(=O)NC(c1cccs1)c1cc(Cl)c2cccnc2c1O (stereo not given)	none
N#Cc1nc(-c2cccs2)oc1NCCc1ccccc1	none (no result: ARNT-TACC3 inh)
CC(=O)Nc1cccc(C(=O)NNC(=O)c2ccc(NS(=O)(=O)c3cccs3)cc2)c1	none (no result: AI-2 QS modul, ARNT-TACC3 inh, A1 inh, SUMO Mot1 rescue)
CCOC(=O)C(=NC1CCCCC1)NNc1cccc(C(F)(F)F)c1	none
O=C(CCc1ccccc1)N/N=C\C1CC=CCC1 (stereo not given)	none
c1ccc2c(N3CCCC3)nc(-c3ccncc3)nc2c1	none
Cc1ccc(NS(=O)(=O)c2csc(C(N)=O)c2)cc1C	SUMO Mot1 rescue 368.8 | Yeast Mot1 SUMO inactive
O=C(NCCCn1ccnc1)c1ccc(Cl)cc1	SUMO Mot1 rescue 574 | Yeast Mot1 SUMO inactive
CCOC(=O)CSc1nc2c(sc3ccc([N+](=O)[O-])cc32)c(=O)n1Cc1ccco1	none
O=S1(=O)C=C(Oc2ccc(F)cc2)c2ccccc21	none (no result: ARNT-TACC3 inh)
CCOc1ncccc1C(=O)OCC(=O)NCc1ccc2c(c1)OCO2	none
O=C(Cn1nnc2ccccc21)N/N=C\c1cccs1	none
O=C1c2ccccc2C(=O)N1CCCCSc1nc2ccccc2c(=O)n1CCCN1CCOCC1	SUMO Mot1 rescue active (no result: ARNT-TACC3 inh) | Yeast Mot1 SUMO inactive
O=c1c2ccccc2ncn1Cc1ccc2c(c1)OCO2	SUMO Mot1 rescue 427.7 | Yeast Mot1 SUMO inactive
Cc1cc(NC(=O)/C(C#N)=C/c2ccco2)n(-c2ccccc2)n1	none (no result: ARNT-TACC3 inh)
O=C(O)CCc1ccc(-c2ccccc2)n1NC(=O)c1cccs1	SUMO Mot1 rescue 670.0 | Yeast Mot1 SUMO inactive
COc1ccc(C)cc1S(=O)(=O)N1CCC(C(=O)NCCc2ccccc2)CC1	SUMO Mot1 rescue 413 | Yeast Mot1 SUMO inactive
CCN1CCN(CC(=O)Nc2cccc(C)c2C)C(=O)C1=O	SUMO Mot1 rescue 518.4 | Yeast Mot1 SUMO inactive
COc1cccc(CN2C(=O)C3(C(C#N)=C(N)OC4=C3C(=O)CCC4)c3ccccc32)c1 (stereo not given)	none
CCCC(O)(c1ccc(Br)cc1)C(CN1CCOCC1)c1ccc(Cl)cc1 (stereo not given)	SUMO Mot1 rescue 554.8 | Yeast Mot1 SUMO inactive
Cc1cccc(C)c1OCc1cc(C(=O)N2CCN(C3CCCC3)CC2)no1	none
C[C@@H]1CN([C@H](C)CO)C(=O)c2cc(NC(=O)Nc3cccc4ccccc34)ccc2O[C@@H]1CN(C)C	none (no result: AI-2 QS modul, A1 inh, aDG glyco up, SUMO Mot1 rescue)
C=C(C)Cc1c(C)c(C#N)c2[nH]c3ccccc3n2c1=O	SUMO Mot1 rescue 690 | Yeast Mot1 SUMO inactive
COc1ccc(CCN(C)C(=O)CSc2ncnc3sccc23)cc1OC	none
Cc1ccc(OCC(=O)NN2C(=O)c3ccccc3C2=O)c(C)c1	SUMO Mot1 rescue 436.2 | Yeast Mot1 SUMO inactive
O=S(=O)(O)c1ccc(N=NNc2ccc(Br)cc2)cc1	SUMO Mot1 rescue 539.3 | Yeast Mot1 SUMO inactive
COc1ccc(N2CCN(C(=O)C3CCCN(S(=O)(=O)c4ccc5c(c4)oc(=O)n5C)C3)CC2)cc1 (stereo not given)	SUMO Mot1 rescue 449.7 | Yeast Mot1 SUMO inactive
Cc1nc(NC(=O)CSc2nc(N)cc(N)n2)sc1C	SUMO Mot1 rescue 660.7 | Yeast Mot1 SUMO inactive
O=[N+]([O-])c1ccc(-c2csc(N3CCc4ccccc4C3)n2)cc1	SUMO Mot1 rescue 367 | Yeast Mot1 SUMO inactive
CN(C)c1ccc(/C=C/c2cccc[n+]2[O-])cc1	SUMO Mot1 rescue 584.2 | Yeast Mot1 SUMO inactive
CC(C)CC(c1nnnn1C1CCCCC1)N1CCN(C(=O)c2ccco2)CC1 (stereo not given)	SUMO Mot1 rescue 705.6 | Yeast Mot1 SUMO inactive
